# From PubChem BioAssay AID1321 (The Scripps Research Institute Molecular Screening Center, 2008)
# The whole screen tested about 220,000 compounds, of which about 2,600 (1.2%) were called active. The list comes from a sample in which actives are over-represented; it also holds similar structures and randomly drawn compounds. A number with no mark means an inactive call.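 How the source made its calls: active means activation above the mean of all tested compounds plus 3 SD, set per screening run (cut at about 8.8% in these data); inactive means the rest.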
# Biological target: Wee1-like protein kinase (Homo sapiens) (UniProt P30291)
# Assay: compounds stabilizing Wee1-luciferase fusion – cell-based, HeLa, Wee1K328M-luciferase, luminescence, primary screen (AID 1321);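 further: cells exposed to compound for 20 h before luminescence read; 0% = DMSO alone and 100% = MG132 at 30 µM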
# Conditions: HeLa Luc-Wee1K328M stability, at 5 µM, active compounds read high, 100% = proteasome inhibitor MG132 effect
row,SMILES,reporter increase
1,CCOC(=O)c1[nH]c(C)c(C(=O)OCC(=O)N2c3ccccc3CC2C)c1C (stereo not given),15.6% (active)
2,Nc1cccc(S(=O)(=O)Nc2ccc(SC(F)F)cc2)c1,-0.8%
3,COc1ccc(NC(=O)/C(Cl)=C(/Cl)S(=O)Cc2ccc(C)cc2)cn1 (stereo not given),11% (active)
4,Cc1ccc(NC(=O)CCN2CCc3ccccc3C2)cc1,0.24%
5,CCn1c(=O)c([N+](=O)[O-])c(NCc2ccc3c(c2)OCO3)c2ccccc21,-2.11%
6,CCn1c(SCC(=O)N/N=C/c2ccccc2OCC(=O)O)nnc1-c1ccc(C(C)(C)C)cc1,0.66%
7,CS(=O)(=O)c1ccc2nnn(OCC(=O)Nc3cccc(C#N)c3)c2c1,0.86%
8,Cc1[nH][nH]c(=O)c1N=Nc1ccccc1,3.8%
9,Cc1cc(O)c(NC(=O)c2ccc(C)c([N+](=O)[O-])c2)cc1C,2.32%
10,Cc1nc2cccnc2nc1C,6.05%
11,O=C(O)Cc1csc(NC(=O)CSc2nnnn2-c2ccc(O)cc2)n1,-2.13%
12,O=C(Cn1ncc(N2CCCC2)c(Br)c1=O)c1ccc(Cl)cc1,9.08% (active)
13,COc1ccc(CNC(=O)CCC(=O)Nc2nnc(C(C)C)s2)cc1,0.8%
14,COc1ccc(C(=O)N/N=C2\CCS(=O)(=O)c3ccc(F)cc32)cc1OC,0.62%
15,CCCCCOC(=O)NCCOC(=O)Nc1ccc(C(=O)OCC)cc1,3.09%
16,O=C(CNCc1ccco1)Nc1cc(S(=O)(=O)N2CCOCC2)ccc1N1CCCC1,-2.01%
17,CC(C)c1cc(CN2CCOCC2)cc(C(C)C)c1O,1.64%
18,CC1(c2ccccc2)CC(C)(C)N(C(=O)c2cc([N+](=O)[O-])cc([N+](=O)[O-])c2)c2ccccc21 (stereo not given),-3.96%
19,CCCCOc1ccc(CON(C(C)=O)C(C)=O)cc1Cl,-0.35%
20,S=C(NNC(=S)NC1CC2CCC1C2)NC1CC2C=CC1C2 (stereo not given),-2.51%
21,COc1ccc(-c2nn(C)c(=O)c3ccccc23)cc1CNC(=O)C1CCCCC1,0.26%
22,CCCSc1ncccc1C(=O)O,5.65%
23,CCCC(=O)Nc1ccc2c(c1)nc(CCNC(=O)c1ccco1)n2C,1.75%
24,Cc1ccc(Cc2cnc(NC(=O)/C(C#N)=C/c3ccc(-c4cccc([N+](=O)[O-])c4)o3)s2)cc1,-0.97%
25,Cn1c(=O)c2c(nc(N3CCCCCC3)n2CC(=O)c2ccc(Br)cc2)n(C)c1=O,-1.77%

row,SMILES,reporter increase
1,CCn1nc(C(=O)OCC(=O)N2c3ccccc3CC2C)c2ccccc2c1=O (stereo not given),-0.36%
2,CC(=O)N(CCCN(C)C)c1nc2ccc(C)cc2s1,1.87%
3,Cc1nc2cc(NC(=O)NC3CC3)ccc2n1C,12.8% (active)
4,OCCC1CN(Cc2cccc(O)c2)CCN1CCc1ccccc1 (stereo not given),-3.15%
5,O=c1cc(CSc2ccc(Cl)cc2)nc(N2CCOCC2)[nH]1,4.27%
6,Cc1ccc2nc3n(c(=O)c2c1)CCC3,12.8% (active)
7,Cc1cccc(/C(N)=N/OC(=O)c2ccccc2Cl)c1,11.3% (active)
8,Cc1ccc(N2CCN(S(=O)(=O)N(C)C)CC2)cc1Cl,13.4% (active)
9,Cc1ccc(NC(=O)CC(=O)Nc2ccc(C)cc2)cc1,1.54%
10,Cc1cc(C(=O)OCC(=O)Nc2nccs2)c2ccccc2n1,-2.08%
11,COC(=O)c1ccc(S(=O)(=O)N(CCO)Cc2ccccc2)n1C,0.33%
12,Brc1ccc2nc(N3CCCC3)sc2c1,18.3% (active)
13,Brc1ccc(-c2n(-c3ccccn3)c3ccccc3[n+]2-c2ccccn2)cc1,3.34%
14,Cc1ccc2c(Cl)c(C(=O)NCCCn3ccnc3)sc2c1,18.1% (active)
15,Cc1cc(C(F)(F)F)c(C#N)c(SCC(=O)NC2CC2)n1,-3.28%
16,CCN1CCN(CC(=O)Nc2sc3c(c2C#N)CCC3)CC1,-0.82%
17,O=C(CCc1ccccc1)NNc1ccc(F)cc1,1.37%
18,Cc1nc2cc(NC(=O)Nc3cccc(F)c3)ccc2n1C,-1.84%
19,Cc1ccccc1N1CCN(CCCOc2ccc3c(C)cc(=O)oc3c2)CC1,-1.06%
20,CCC(C)NC(=O)C1c2ccccc2Oc2ccccc21 (stereo not given),2.05%
21,CCN(CC)CCNCC(=O)Nc1ccc(Oc2ccccc2)cc1,2.79%
22,Cc1ccc(C(=O)NNc2ncnc3ccccc23)cc1,-1.2%
23,CC(C)(C)c1ccc(/C=C/C(=O)NC2CCS(=O)(=O)C2)cc1 (stereo not given),2.93%
24,COc1ccc(CS(=O)/C(Cl)=C(/Cl)C(=O)Nc2ccc(OC)nc2)cc1 (stereo not given),17.4% (active)
25,CCCCC(CC)CNC(=O)CCCCn1c(=O)[nH]c2ccsc2c1=O (stereo not given),20% (active)

row,SMILES,reporter increase
1,C/C(CC(=O)NC(C)c1ccccc1)=N\NC(N)=S (stereo not given),-1.77%
2,Cc1cccc(NC(=O)/C=C/c2ccc3c(c2)OCO3)n1,9.34% (active)
3,O=C(NNS(=O)(=O)Cc1ccccc1)c1ccc([N+](=O)[O-])cc1,-1.88%
4,Cc1ccc(-c2c[n+](=O)c3c(n2[O-])CCC3)cc1,-1.07%
5,Cc1cccc(NC(=O)CSc2nnc(CCCCCNC(=O)OC(C)(C)C)o2)c1C,-2.16%
6,CC(=O)N1CC[n+]2c(-c3ccc([N+](=O)[O-])cc3)csc21,-3.06%
7,Cc1nnc(SCC(=O)N2CCc3ccccc32)n1-c1ccccc1,4.42%
8,COc1ccc(NC(=O)C2=C(C)NC(=O)NC2c2ccccc2[N+](=O)[O-])cc1 (stereo not given),0.32%
9,O=C(Nc1ccc(F)cc1)c1cc2c(s1)CCCC2,16.5% (active)
10,COc1cc(CC(=O)N/N=C/c2ccccc2)c([N+](=O)[O-])cc1OC,10.2% (active)
11,CSc1nc(-c2ccco2)nn1C(=O)c1ccccc1Cl,-1.69%
12,Cc1cc(CO)nn1-c1ccc([N+](=O)[O-])cc1,-1.77%
13,C=CCn1c(-c2ccc3[nH]c(C)c(C)c3c2)n[nH]c1=S,-4.16%
14,O=c1c(/C=N/O)coc2ccc(Cl)cc12,13.3% (active)
15,O=C1C2C3C=CC(C3)C2C(=O)N1c1ccc(S(=O)(=O)Nc2nccs2)cc1 (stereo not given),-1.57%
16,COCc1cc(=O)oc2cc(NS(=O)(=O)c3ccc(C)cc3)ccc12,5.18%
17,Cn1c(SCC(=O)Nc2ccc(Cl)cc2)nc(O)cc1=O,-2.26%
18,Cn1c(CSCC(=O)Nc2ccccc2)nnc1SCc1ccccc1,-1.68%
19,CN(Cc1nc(-c2cnccn2)no1)Cc1n[nH]c2c1CCCCC2,-0.67%
20,CCCOC(=O)c1cc2ccccc2oc1=O,-1.59%
21,N#CCc1ccc(OC(=O)c2cccnc2)cc1,-2.7%
22,CN1CCN(C(c2cc3cc4c(cc3[nH]c2=O)OCCO4)c2nnnn2C2CCCC2)CC1 (stereo not given),11.8% (active)
23,Cc1ccc(S(=O)(=O)c2c(N)n(C)c3nc4ccccc4nc23)cc1,-2.43%
24,COc1ccc(CN2C(=O)CC(Cc3ccc(C)cc3)C2=O)cc1OC (stereo not given),10.8% (active)
25,COc1ccc2oc(=O)c(C(=O)N3CCN(c4ccccc4F)CC3)cc2c1,-2.32%

row,SMILES,reporter increase
1,CC(C)c1ccc(Nc2ncccc2C#N)cc1,19.9% (active)
2,CN(C(=O)COC(=O)c1cc(-c2ccco2)nc2ccccc12)C1CCS(=O)(=O)C1 (stereo not given),-1.15%
3,CCOc1ccc(N2C(=O)CC(N(CCc3ccc(OC)c(OC)c3)C(=S)Nc3ccccc3)C2=O)cc1 (stereo not given),10.8% (active)
4,C=CCOc1ccc(Cl)cc1CNCCCN1CCOCC1,-1.69%
5,CC(=O)N(OCc1ccc(OC(C)C)c(Cl)c1)C(C)=O,2.11%
6,CC(C)CCNC(=O)C1CCC(CNc2c(N3CCC(C)CC3)c(=O)c2=O)CC1 (stereo not given),-0.83%
7,CCOC(=O)c1nnn2c3ccccc3c(=O)n(C)c12,-0.3%
8,CN(C)S(=O)(=O)N1CCN(c2ccc([N+](=O)[O-])cc2)CC1,6.3%
9,N#CCC(=O)N/N=C/c1ccc(SCC(=O)Nc2ccccc2)o1,-0.66%
10,O=c1c2ccccc2nc(CSc2nnnn2-c2ccccc2)n1-c1ccccc1,5.88%
11,O=[N+]([O-])/C=C1\CCCCCN1,-2.66%
12,S=C(NNC(=S)NC1CC2C=CC1C2)NC1CC2C=CC1C2 (stereo not given),-1.36%
13,COc1ccc(Cc2cc(-c3ccc(F)cc3)n[nH]c2=O)cc1,-0.9%
14,C/C(=N/NC(=O)CN1CCN(S(=O)(=O)c2ccc(Br)cc2)CC1)c1ccncc1,0.47%
15,COc1ccc(-c2noc(-c3ccc(C)cc3)n2)cc1,-0.18%
16,COc1ccc(NS(=O)(=O)c2ccc(N3CCOCC3)c(NC(=O)c3ccccc3Br)c2)cc1,0.37%
17,Cc1cc(C)nc(SCc2cn3c(C)cc(C)nc3n2)n1,1.99%
18,C=CCSc1nc(N)cc(=O)[nH]1,0.5%
19,CCn1c(C(C)NC(=O)c2ccc(C)cc2)n[nH]c1=S (stereo not given),-0.98%
20,CCOc1ccc(C2NC(=S)NC3=C2CCc2ccccc23)cc1 (stereo not given),3.12%
21,Cc1cc(C)nc(S/C=C/C(=O)c2ccccc2)n1,1.73%
22,Cc1ccc(C(=O)NCC(=O)OCC(=O)Nc2cccc(S(=O)(=O)N3CCCC3)c2)cc1C,0.09%
23,CCOC(=O)C1CCN(C(=O)Nc2ccc(C)c(Cl)c2)CC1,3.42%
24,Cc1nnc2n1N=C(c1ccc3c(c1)NC(=O)CO3)CS2,-1.74%
25,Cc1ccc(NC(=O)OCCNC(=O)c2ccncc2)cc1,14.4% (active)
